# This is part of a sample that, as a whole, favours compounds with a hit. Of some 83,000 tested, about 20% had one in any assay.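 96-well plates, one dose, 48 hours. Percent growth reported; active if below 10.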 A number with no mark means an inactive call. Calls of active or inactive are those of the source.
# How the values were obtained:
# Test in all cases: NCI-60 one-dose screen, 48 h (100 = growth as untreated, 0 = no growth, -100 = all killed)
# [1] = system: HCT-15 colon; settings: 10 µM unless noted
# [2] = system: HT29 colon; settings: 10 µM unless noted
# [3] = system: SNB-75 CNS; settings: 10 µM unless noted
# [4] = system: SNB-19 CNS; settings: 10 µM unless noted
# [5] = system: U251 CNS; settings: 10 µM unless noted
# [6] = system: PC-3 prostate; settings: 10 µM unless noted
# [7] = system: SK-MEL-5 melanoma; settings: 10 µM unless noted
# [8] = system: UACC-62 melanoma; settings: 10 µM unless noted
# [9] = system: LOX IMVI melanoma; settings: 10 µM unless noted
# [10] = system: SK-MEL-28 melanoma; settings: 10 µM unless noted
# [11] = system: SK-MEL-2 melanoma; settings: 10 µM unless noted
# [12] = system: EKVX NSCLC; settings: 10 µM unless noted
# [13] = system: SN12C renal; settings: 10 µM unless noted
# [14] = system: UO-31 renal; settings: 10 µM unless noted
# [15] = system: A498 renal; settings: 10 µM unless noted
# [16] = system: CCRF-CEM leukemia; settings: 10 µM unless noted
# [17] = system: MOLT-4 leukemia; settings: 10 µM unless noted
# [18] = system: TK-10 renal; settings: 10 µM unless noted
# [19] = system: ACHN renal; settings: 10 µM unless noted
# [20] = system: CAKI-1 renal; settings: 10 µM
SMILES,growth [1],growth [2],growth [3],growth [4],growth [5],growth [6],growth [7],growth [8],growth [9],growth [10],growth [11],growth [12],growth [13],growth [14],growth [15],growth [16],growth [17],growth [18],growth [19],growth [20]
COc1ccc(/C=C/C(=O)c2ccc(NC(=O)CSc3nnc(-c4cc(OC)c(OC)c(OC)c4)o3)cc2)cc1,-79.6% (active),-80.9% (active),-89.7% (active),-48.7% (active),-90.1% (active),-34.7% (active),-84.2% (active),-46.3% (active),-69.4% (active),-21% (active),37.7%,-2.83% (active),-43.5% (active),-85.3% (active),90.5%,-1.51% (active),-25.9% (active),–,–,–
Cc1ncc(CO)c(C(=O)O)c1O,105%,89.1%,93.4%,107%,98.8%,88.5%,103%,97%,102%,102%,89.7%,101%,97.6%,84.8%,99.5%,121%,82.5%,–,–,–
CCC1S/C(=N\N=C(/C)c2ccco2)N(c2ccccc2)C1=O (stereo not given),118%,86.8%,103%,104%,104%,76.6%,146%,92%,99.5%,108%,112%,109%,141%,–,160%,-58.4% (active),78.7%,79.4%,110%,–
CC(=O)N1N=C2N(Cc3ccccc3)C(=O)c3c(sc4c3CCCC4)N2C1c1cn(-c2ccccc2)nc1-c1ccc(Cl)cc1 (stereo not given),96.9%,107%,99.3%,94.2%,87.2%,92.6%,102%,95.5%,92.9%,104%,98%,87.9%,103%,–,103%,92.4%,86.3%,102%,96.6%,101%
C/C(=N/NC(=O)Cn1c2ccccc2c2ccncc21)c1cccs1,99.8%,89.5%,104%,94.9%,97.5%,99.2%,99.4%,95.8%,104%,108%,96.6%,103%,104%,–,86.5%,91.1%,83.1%,127%,103%,–
COc1ccc2c(c1)C(=O)/C(=C/c1ccc(OCC(=O)c3ccc(Cl)cc3)cc1)O2,98.8%,100%,-0.258% (active),101%,80.9%,50.9%,131%,72.2%,40.1%,104%,87%,82%,92.2%,–,148%,29%,20%,132%,98.8%,-53.4% (active)
COc1ccc2c(c1)C(=O)/C(=C/c1cccc(OCC(=O)c3ccccc3)c1)O2,31.8%,-15.7% (active),-8.04% (active),99.1%,41.5%,-43.4% (active),50.2%,67%,-5.01% (active),-11.1% (active),75.1%,82.1%,32.9%,–,117%,-39.3% (active),-52.4% (active),30.7%,–,-98.1% (active)
COc1ccc(C(=O)NC(=O)Nc2ccc3c(c2)NC(=O)/C3=C\c2[nH]c(C)c(C(=O)O)c2C)c(F)c1,47.8%,16.5%,30.4%,79.3%,32.1%,40.2%,28.2%,38.3%,52.4%,57.9%,55.3%,94.4%,57.9%,88.4%,64.8%,84.3%,86.2%,–,–,–
CC(=O)c1ccc2c(c1)C1C=CCC1[C@H](c1cc3c(cc1Br)OCO3)N2 (stereo not given in full),18.4%,4.15% (active),30.6%,44.6%,14%,20.9%,9.13% (active),34.6%,-35.6% (active),72.7%,16.1%,34.9%,43.5%,–,13.5%,4.69% (active),7.5% (active),60.6%,–,20.3%
O=C(Nc1ccc(-n2cc(-c3ccncc3)c(-c3ccc(O)c(Cl)c3)n2)cc1)Nc1cccc(Cl)c1Cl,43.1%,1.45% (active),72.5%,71.9%,39.7%,29%,31.2%,89.5%,52.8%,60.3%,66.8%,44.9%,83.1%,–,68.7%,38.2%,39.1%,–,47.8%,67.3%
Cc1ccc[n+](CC(=O)c2cccc3ccccc23)c1,102%,102%,96.2%,107%,106%,101%,99.7%,111%,104%,105%,106%,95.9%,102%,–,90%,101%,98%,–,103%,100%
CC(=O)CC/C=C(\C)[C@H](O)[C@H](C)C(=O)O[C@H]1C[C@H](C)C=C2C=C[C@@]3(C)O[C@@H](O)CC(=O)[C@]3(C)[C@H]21,0.209% (active),-33.8% (active),-85.3% (active),-12.3% (active),-25.9% (active),-31.2% (active),-91.7% (active),-56.6% (active),-55.1% (active),-40.7% (active),-59.7% (active),-28.8% (active),-11.5% (active),-28.6% (active),-66.2% (active),4.28% (active),-7.91% (active),–,–,–
Nc1c(C(=O)O)[nH]c(=O)[nH]c1=O,104%,92.7%,98%,104%,91.9%,94.4%,103%,89%,97.6%,109%,99.5%,105%,98.3%,94.2%,106%,90.3%,96.2%,–,–,–
COc1ccc(Cl)cc1NC(=O)c1cc2c(n1C)-c1nc(NC(=O)C(C)C)sc1CC2,50.7%,66.7%,59.3%,83.1%,59.9%,60.6%,61%,83.1%,93%,95.1%,64.6%,91.3%,94.5%,–,93.2%,84.4%,80.2%,92%,–,–
COc1ccc(Cn2cc(COc3ccc4c5ccnc(C)c5n(CCCc5ccccc5)c4c3)nn2)cc1,68.4%,43.5%,51%,84.4%,64.9%,74.8%,79.1%,34.8%,70.3%,76.2%,64.4%,101%,69.1%,–,88.8%,19.7%,38.4%,103%,–,–
Nc1nc(-c2cc3c(cc2Cl)NC(=O)/C3=C/c2ccc(Cl)cc2)cs1,49.6%,35.6%,49.1%,31.2%,21.8%,32.6%,6.5% (active),36%,12.6%,45.4%,36.6%,35.3%,48.8%,54.3%,74.8%,19%,15.5%,–,–,–
Cc1cccc(NC(=O)CCc2ccc(N3C(N)=NC(N)=NC3(C)C)cc2)c1,103%,17.1%,60.2%,37%,36.9%,10.5%,26.9%,24.6%,18.7%,69.9%,–,55.6%,30.3%,115%,95.2%,31.1%,50.5%,82.5%,101%,–

# From PubChem BioAssay (NCI)
